Source: PubChem BioAssay
Calls of active or inactive are those of the source. Unless noted, how the calls were made is not given here.

Tests used:
[1] = anti-His antibody binders, primary screen, artefact control for SMM control protein annotation, biochemical, small-molecule microarray, 635 nm fluorescence (AID 1128); details: anti-His Alexa647 antibody binding, higher = more signal;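 further: score merges feature fluorescence with signal-to-noise for each printed compound spot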
[2] = system: Human papillomavirus type 1a E7 protein (residues 1-88); experiment: HPV1a E7 small-molecule binders, primary screen, biochemical, small-molecule microarray, residues 1-88, 635 nm (AID 1129); details: small-molecule microarray binding, fluorescence 635 nm; higher = more signal
[3] = target: Focal adhesion kinase 1 (Homo sapiens) (UniProt Q05397); experiment: small-molecule microarray binders of FAK, primary screen, biochemical, 635/667 nm fluorescence, BSA, DTT (AID 1130); details: PTK2 binding, 635 nm fluorescence, higher = more signal;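 further: composite of spot emission at 667 nm and signal to noise over triplicate slides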
[4] = system: Fibrinogen (Alexa647-labelled); experiment: fibrinogen binders on compound microarrays, profiling panel, artefact control for SMM control-protein annotation, biochemical, small-molecule microarray, 635/667 nm fluorescence (AID 1131); details: fibrinogen-A647 binding fluorescence, higher = more signal;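 further: z-score merges 667 nm fluorescence with per-spot signal-to-noise over triplicate slides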
[5] = target: Follistatin (Homo sapiens) (UniProt P19883); experiment: follistatin binders on small-molecule microarrays, primary screen, biochemical, small-molecule microarray, 635/667 nm fluorescence (AID 1132); details: FST binding, 635 nm fluorescence, higher = more signal
[6] = target: Fibroblast growth factor 2 (Homo sapiens) (UniProt P09038); experiment: FGF2 binders on small-molecule microarrays, primary screen, biochemical, small-molecule microarray, 635/667 nm fluorescence (AID 1133); details: small-molecule microarray binding, FGF2, fluorescence 635/667; higher = more signal
[7] = mitochondrial membrane potential change in A549 cells, profiling panel, cell-based, JC-1 fluorescence, basal, 24 h, 100 nL (AID 1138); details: higher = more signal;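 further: A549 lung adenocarcinoma cells under basal conditions with no added stimulus; test concentration not given here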
Lefty1 = Lefty1 binders on small-molecule microarrays, primary screen, biochemical, small-molecule microarray, 635/667 nm fluorescence (AID 1139); details: small-molecule microarray binding, fluorescence 635/667; higher = more signal
[8] = system: wheat germ agglutinin (Triticum aestivum), Alexa647-labelled; experiment: wheat germ agglutinin binders on compound microarrays, profiling panel, artefact control for SMM control-protein annotation, biochemical, small-molecule microarray, 635/667 nm fluorescence (AID 1140); details: WGA-A647 binding, 635 nm fluorescence, higher = more signal;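 further: score merges 667 nm feature emission with signal to noise over triplicate slides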
[9] = target: Luciferin 4-monooxygenase (Photinus pyralis) (UniProt P08659); experiment: firefly luciferase enzyme inhibitors, primary screen, biochemical, luminescence, purified enzyme, 2006 set (AID 1141); details: SteadyGlo luminescence, 30 min, higher = more signal, called active from +8 up or from −8 down;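 further: cell-free assay with purified firefly luciferase at 100 ng per well in PBS; test concentration not given here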
[10] = system: Wnt5a (protein binding on small-molecule microarray); experiment: Wnt5a binders on small-molecule microarray, primary screen, biophysical, 635/667 nm fluorescence (AID 1142); details: 635 nm fluorescence, higher = more signal;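 further: fluorescence read at 667 nm with signal to noise per printed feature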
[11] = cell viability in Huh7 cells, primary screen, cytotoxicity control for HCV replication inhibitor project, CellTiter-Glo luminescence, basal, 48 h (AID 1143); details: Huh7 HCV replicon, higher = more signal, called active from +8 up or from −8 down;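 further: Huh7 hepatoma cells carrying a hepatitis C replication reporter with no stimulus; test concentration not given here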
[12] = P. aeruginosa biofilm formation inhibitors, primary screen, PAO1 strain, BacTiter-Glo luminescence, LB-PBS (AID 1144); details: 12 h, higher = more signal
[13] = CREB reporter modulators without forskolin, primary screen, cell-based, PC12, CRE-LacZ reporter, unstimulated (AID 1145); details: no forskolin, luminescence, 4.5 h, higher = more signal, called active from +8 up or from −8 down
[14] = CREB reporter modulators under forskolin, primary screen, cell-based, PC12, CRE-LacZ reporter, forskolin-stimulated (AID 1146); details: luminescence, 4.5 h, higher = more signal, called active from +8 up or from −8 down;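 further: PC12 cells with 6xCRE LacZ reporter stimulated by forskolin 10 µM; beta-galactosidase reporter signal reflecting CREB driven transcription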
[15] = target: Streptavidin (Streptomyces avidinii) (UniProt P22629); experiment: streptavidin binders on small-molecule microarray, primary screen, artefact control for SMM compound annotation, biophysical, 635/667 nm fluorescence (AID 1147); details: streptavidin binding, higher = more signal;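 further: signal reflects streptavidin binding to arrayed compounds as a control protein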
[16] = small-molecule binders of probe aInhba, primary screen, biochemical, small-molecule microarray, 635/667 nm fluorescence (AID 1148); details: higher = more signal;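 further: score merges 667nm spot fluorescence with signal-to-noise for antibody binding to printed compounds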
Torsin-1A (Homo sapiens) [17] = target: Torsin-1A (Homo sapiens) (UniProt O14656); experiment: torsin A binders from cell lysate, primary screen, small-molecule microarray, wild-type, 635/667 nm (AID 1149); details: COS7 hTOR1A-WT lysate, 635 nm fluorescence, higher = more signal
Torsin-1A (Homo sapiens) [18] = target: Torsin-1A (Homo sapiens) (UniProt O14656); experiment: small-molecule binders of mutant TOR1A in lysate, primary screen, cell lysate, small-molecule microarray, COS7 lysate, 635/667 nm fluorescence (AID 1150); details: COS7 hTOR1A mutant lysate, 635 nm fluorescence, higher = more signal;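 further: score pools 667 nm emission and signal to noise measuring lysate protein binding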
[19] = system: Sonic hedgehog protein (Shh); experiment: small-molecule binders of Shh protein, primary screen, biochemical, small-molecule microarray, 635/667 nm fluorescence (AID 1151); details: small-molecule microarray binding, 635 nm fluorescence; higher = more signal;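 further: Shh protein binding to compounds spotted on small-molecule microarray slides; score combines spot fluorescence intensity with signal-to-noise across triplicate slides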

Focal adhesion kinase 1 (Homo sapiens), sequence (Q05397 whole entry, looked up): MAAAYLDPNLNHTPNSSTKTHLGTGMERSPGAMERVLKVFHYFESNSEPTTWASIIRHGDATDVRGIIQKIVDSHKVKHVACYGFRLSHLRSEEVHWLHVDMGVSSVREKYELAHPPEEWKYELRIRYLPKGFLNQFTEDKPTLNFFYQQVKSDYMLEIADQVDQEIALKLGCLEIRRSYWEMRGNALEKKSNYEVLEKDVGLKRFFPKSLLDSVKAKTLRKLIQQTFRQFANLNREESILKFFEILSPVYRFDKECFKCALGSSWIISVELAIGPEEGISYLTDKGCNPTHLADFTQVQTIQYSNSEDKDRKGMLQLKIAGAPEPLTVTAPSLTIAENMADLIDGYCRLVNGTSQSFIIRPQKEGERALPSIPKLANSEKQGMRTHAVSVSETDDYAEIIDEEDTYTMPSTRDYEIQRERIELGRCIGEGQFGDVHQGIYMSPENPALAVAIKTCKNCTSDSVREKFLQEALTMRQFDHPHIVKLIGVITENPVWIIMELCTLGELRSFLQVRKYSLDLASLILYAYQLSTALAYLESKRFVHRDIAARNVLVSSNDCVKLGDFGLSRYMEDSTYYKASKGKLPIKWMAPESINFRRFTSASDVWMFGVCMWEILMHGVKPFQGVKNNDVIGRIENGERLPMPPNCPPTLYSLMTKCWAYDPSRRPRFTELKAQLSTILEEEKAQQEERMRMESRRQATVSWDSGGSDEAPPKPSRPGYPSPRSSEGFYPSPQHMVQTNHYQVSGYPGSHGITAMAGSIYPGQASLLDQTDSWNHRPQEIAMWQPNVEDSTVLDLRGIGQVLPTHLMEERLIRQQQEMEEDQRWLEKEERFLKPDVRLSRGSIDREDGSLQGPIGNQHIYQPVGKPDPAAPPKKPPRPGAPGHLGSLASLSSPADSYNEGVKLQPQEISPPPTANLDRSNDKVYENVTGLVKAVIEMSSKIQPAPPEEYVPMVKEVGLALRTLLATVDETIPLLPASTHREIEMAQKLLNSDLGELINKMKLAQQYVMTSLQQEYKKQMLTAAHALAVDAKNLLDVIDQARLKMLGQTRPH
Streptavidin (Streptomyces avidinii), sequence (P22629 whole entry, looked up): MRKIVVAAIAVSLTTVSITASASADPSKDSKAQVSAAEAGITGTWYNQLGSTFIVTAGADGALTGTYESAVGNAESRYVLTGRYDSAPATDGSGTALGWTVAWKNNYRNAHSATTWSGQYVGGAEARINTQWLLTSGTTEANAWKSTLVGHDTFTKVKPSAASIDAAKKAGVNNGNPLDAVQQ
Fibroblast growth factor 2 (Homo sapiens), sequence (P09038 whole entry, looked up): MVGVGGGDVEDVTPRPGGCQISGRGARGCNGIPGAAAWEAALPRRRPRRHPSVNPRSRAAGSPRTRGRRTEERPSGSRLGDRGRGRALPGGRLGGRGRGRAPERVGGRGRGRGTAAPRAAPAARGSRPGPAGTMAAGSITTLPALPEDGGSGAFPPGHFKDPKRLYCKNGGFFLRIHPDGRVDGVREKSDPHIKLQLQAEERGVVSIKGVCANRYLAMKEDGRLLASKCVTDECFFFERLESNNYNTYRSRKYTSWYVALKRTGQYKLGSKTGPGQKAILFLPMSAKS
Luciferin 4-monooxygenase (Photinus pyralis), sequence (P08659 whole entry, looked up): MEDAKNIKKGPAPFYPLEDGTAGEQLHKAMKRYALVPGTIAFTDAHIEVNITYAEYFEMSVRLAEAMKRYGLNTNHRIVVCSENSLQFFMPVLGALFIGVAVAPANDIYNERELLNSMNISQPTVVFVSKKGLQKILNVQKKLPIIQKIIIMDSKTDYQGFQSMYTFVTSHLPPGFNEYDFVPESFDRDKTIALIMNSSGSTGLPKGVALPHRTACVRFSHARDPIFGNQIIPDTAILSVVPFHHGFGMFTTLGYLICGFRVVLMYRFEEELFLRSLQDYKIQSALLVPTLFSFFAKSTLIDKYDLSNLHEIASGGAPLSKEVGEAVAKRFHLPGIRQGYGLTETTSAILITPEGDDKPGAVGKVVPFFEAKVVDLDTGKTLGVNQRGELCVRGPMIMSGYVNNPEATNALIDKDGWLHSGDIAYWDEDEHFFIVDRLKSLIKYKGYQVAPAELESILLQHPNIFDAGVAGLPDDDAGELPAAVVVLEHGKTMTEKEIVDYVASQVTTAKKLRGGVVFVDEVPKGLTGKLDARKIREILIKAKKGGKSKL
Follistatin (Homo sapiens), sequence (P19883 whole entry, looked up): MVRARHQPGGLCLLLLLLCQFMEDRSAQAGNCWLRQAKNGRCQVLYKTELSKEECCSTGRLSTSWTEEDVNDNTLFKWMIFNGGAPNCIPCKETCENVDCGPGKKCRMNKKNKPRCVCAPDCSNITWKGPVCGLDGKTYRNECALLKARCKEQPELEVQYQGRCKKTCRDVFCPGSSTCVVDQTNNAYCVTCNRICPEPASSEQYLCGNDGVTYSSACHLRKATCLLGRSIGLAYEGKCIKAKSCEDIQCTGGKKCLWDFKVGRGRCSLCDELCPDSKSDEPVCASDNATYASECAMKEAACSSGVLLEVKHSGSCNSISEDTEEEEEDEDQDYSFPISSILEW
Torsin-1A (Homo sapiens), sequence (O14656 whole entry, looked up): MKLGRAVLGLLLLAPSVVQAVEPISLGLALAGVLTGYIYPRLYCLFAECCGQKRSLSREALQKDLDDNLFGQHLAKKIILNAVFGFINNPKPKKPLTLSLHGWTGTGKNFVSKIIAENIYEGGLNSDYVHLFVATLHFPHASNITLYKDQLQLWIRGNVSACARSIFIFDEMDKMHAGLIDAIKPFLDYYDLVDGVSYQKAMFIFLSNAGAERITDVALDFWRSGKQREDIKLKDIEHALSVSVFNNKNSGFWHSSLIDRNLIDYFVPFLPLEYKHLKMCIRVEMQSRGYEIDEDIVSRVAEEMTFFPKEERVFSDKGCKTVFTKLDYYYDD

Structure (SMILES)	composite z-score [1]	composite z-score [2]	composite z-score [3]	composite z-score [4]	composite z-score [5]	composite z-score [6]	z-score [7]	composite z-score (Lefty1)	composite z-score [8]	z-score [9]	composite z-score [10]	z-score [11]	z-score [12]	z-score [13]	z-score [14]	composite z-score [15]	composite z-score [16]	composite z-score (Torsin-1A (Homo sapiens) [17])	composite z-score (Torsin-1A (Homo sapiens) [18])	composite z-score [19]
COC(=O)[C@@]1(CCC(=O)OC(C)(C)C)N=C(c2ccc(OCCCO)cc2)O[C@H]1c1ccccc1CN=[N+]=[N-]	0.656	0.0163	-0.0599	0.0201	0.663	0.442	0.895	-0.756	0.249	-0.488 (inactive)	0.113	-2.35 (inactive)	-0.0281 (inactive)	1.94 (inactive)	-1.55 (inactive)	-0.139	0.241	-0.193	0.261	0.339
CCC(CC)C(O)C1C=CC2C(=O)N(C)C(=O)C2N1N1CCCCC1 (stereo not given)	2.05	1.23	-0.0333	0.967	1.33	0.406	0.309	0.831	1.12	-0.203 (inactive)	0.323	0.374 (inactive)	-0.328 (inactive)	0.0501 (inactive)	1.06 (inactive)	1.51	0.3	0.504	0.844	0.959
C=CC[C@]1(C(=O)NCCCOC)N=C(c2ccc(OCCCO)cc2)O[C@H]1c1ccccc1	1.19	1.21	0.0442	-0.922	1.29	-0.9	0.266	-0.689	0.566	0.436 (inactive)	0.274	-2.26 (inactive)	-0.747 (inactive)	0.857 (inactive)	0.15 (inactive)	-0.0374	-0.0986	0.872	1.37	-1.62
C=CCNC(=O)[C@@H]1[C@H]2C(=O)O[C@H](c3ccccc3)[C@H](c3ccccc3)N2[C@H](c2ccc(O)cc2)[C@@]12C(=O)Nc1ccc(C#CC3(O)CCCCCC3)cc12	0.906	0.596	1.31	-1.37	0.726	0.749	-0.9	0.304	-0.321	0.27 (inactive)	0.179	-0.794 (inactive)	-0.817 (inactive)	-1.69 (inactive)	-0.361 (inactive)	-0.932	-0.128	0.16	0.781	1.11
CO[C@H]1O[C@H](CO)[C@@H](OC(=O)Nc2ccc(C(F)(F)F)cc2)[C@H](OC(=O)Nc2ccccc2-c2ccccc2)[C@@H]1OC(=O)Nc1ccccc1-c1ccccc1	2.01	1.1	0.799	0.911	1.3	0.697	0.284	1.08	1.04	0.798 (inactive)	0.229	-4.02 (inactive)	0.821 (inactive)	0.148 (inactive)	0.892 (inactive)	1.02	0.228	0.363	0.979	1.34
CCOC(=O)C1=CC[C@@H](c2ccccc2)N(S(=O)(=O)C[Si](C)(C)C)[C@H]1c1ccccc1	1.07	1.19	0.656	0.996	1.21	0.497	-1.48	0.562	0.862	2.37 (inactive)	0.389	-2.78 (inactive)	-0.667 (inactive)	-0.63 (inactive)	1.56 (inactive)	1.48	0.127	0.899	0.799	0.257
COc1ccc([Si](C)(C)[C@H]2[C@H](CC(=O)N3Cc4ccccc4C[C@H]3CO)O[C@@]3(C(=O)N(Cc4cccc(N5C(=O)c6cccc7cccc5c67)c4)c4ccccc43)[C@@H]2C)cc1	0.577	1.16	0.463	-0.0297	1.18	1.59	1.03	1.53	0.108	-1.53 (inactive)	0.862	-4.55 (inactive)	-0.765 (inactive)	11 (active)	-1.41 (inactive)	0.159	-0.0107	1.39	0.736	2.23
C=CCC(OC(C)=O)[C@@H]1[C@@H](N(Cc2cc3ccccc3o2)C(=O)Cc2ccc(OC)cc2)c2cc(OCCCO)ccc2N1C(=O)Cc1ccc2ccccc2c1 (stereo not given in full)	0.305	-0.866	0.102	0.136	0.279	-0.662	0.432	-0.173	0.116	-0.1 (inactive)	-0.211	-0.392 (inactive)	0.334 (inactive)	1.25 (inactive)	0.775 (inactive)	0.0489	-0.155	-0.773	-1.01	-0.155
COc1ccc([Si](C)(C)[C@H]2[C@H](CCO)O[C@@]3(C(=O)N(Cc4ccc(N5CCOC5=O)cc4)c4ccccc43)[C@@H]2C)cc1	0.965	0.516	0.5	0.45	-0.11	-0.271	0.533	0.263	0.433	-0.605 (inactive)	-0.159	-3.29 (inactive)	-0.232 (inactive)	2.2 (inactive)	-2.06 (inactive)	0.346	-0.0791	0.216	0.0362	0.397
CC(C)(C)N1CC=CC23O[C@@H]4/C=C\CCCOC(=O)C4[C@H]2C(=O)N(CCCCCCO)[C@@H]3C1=O (stereo not given in full)	3.08	-0.444	-0.639	-1.01	-0.93	-0.502	1.2	-1.11	0.0119	-0.854 (inactive)	-0.731	-0.0711 (inactive)	-1.95 (inactive)	-0.224 (inactive)	-0.739 (inactive)	-1	-0.0719	0.467	0.488	-0.22
